Results filed as inconclusive are left out. A call without a number means that no potency is given here. Active and inactive are the calls of the source. Calls follow the shape of the dose curve; as a rule, active = well fitted inhibition curve with a large enough effect; inconclusive = small, poorly fitted or top-dose-only effect; inactive = flat fitted curve, though single readings scatter.
system: ICS; test: qHTS profiling for inhibitors of Plasmodium falciparum proliferation (AID 504749); also: nearly all actives have a fitted effect of over 60% in size; conditions: P. falciparum in erythrocytes, SYBR Green DNA, 72 h; series mostly up to 28.7 µM
In short: (§1)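 Infected RBCs, 0.3% parasitemia/2.5% Hct final; cpd 72 h, 37 C, 5% CO2; lysis buffer with saponin/triton/SYBR Green I, o/n RT dark; FI 485/535; norm. to artemisinin (0.29 uM) and DMSO.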
Potency is read from the fitted curve at half-maximal effect.

| Structure (SMILES) | Potency |
| --- | --- |
| CCN(CC)C(=O)c1ccc(O)c(OC)c1 | inactive |
| CCCCC1C(=O)N(c2ccccc2)N(c2ccccc2)C1=O | 11.2 µM (active) |
| CCCNC(=O)NS(=O)(=O)c1ccc(Cl)cc1 | inactive |
| CCN1CCC[C@H]1CNC(=O)c1cc(S(N)(=O)=O)ccc1OC | inactive |
| C[N+](C)(C)CCCCCC[N+](C)(C)C | inactive |
| O=c1[nH]cnc2c1ncn2[C@H]1CC[C@@H](CO)O1 | 10 µM (active) |
| CCN(CC)CCNC(=O)c1ccc(N)cc1 | inactive |
| O=C(O)c1c(Cl)c(Cl)c(Cl)c(Cl)c1-c1c2cc(I)c(=O)c(I)c-2oc2c(I)c(O)c(I)cc12 | inactive |
| CCOC(=O)O[C@]1(C(=O)OCCl)CC[C@@H]2[C@H]3CCC4=CC(=O)C=C[C@]4(C)[C@@H]3[C@@H](O)C[C@@]21C | inactive |
| CCN(CC)CCOC(=O)c1ccc(N)cc1 | inactive |

system: JCK; test: as above; conditions: P. falciparum in erythrocytes, SYBR Green DNA, 72 h; series mostly up to 28.7 µM
In short: as §1

| Structure (SMILES) | outcome |
| --- | --- |
| Cc1cccc(C)c1OCC(C)N (configuration not stated) | inactive |
| CC1(C)O[C@H]2C[C@@H]3[C@H]4CCC5=CC(=O)C=C[C@]5(C)[C@@]4(F)[C@@H](O)C[C@]3(C)[C@]2(C(=O)CO)O1 | inactive |
| COc1ccc(Cc2nccc3cc(OC)c(OC)cc23)cc1OC | inactive |
| CC(=O)c1ccc(S(=O)(=O)NC(=O)NC2CCCCC2)cc1 | inactive |
| CC(=O)N[C@@H](CS)C(=O)O | inactive |
| Cc1cnc(C(=O)O)c[n+]1[O-] | inactive |
| O=C1NC(=O)C(c2ccccc2)(c2ccccc2)N1 | inactive |
| CN(C)CCC(c1ccccc1)c1ccccn1 (configuration not stated) | inactive |
| CC/C(=C(\c1ccccc1)c1ccc(OCCN(C)C)cc1)c1ccccc1 | inactive |
| O=C1NCC2(CCN(CCc3ccccc3)CC2)O1 | inactive |
| CC(=O)O[C@]1(C(C)=O)CC[C@H]2[C@@H]3C=C(Cl)C4=CC(=O)[C@@H]5C[C@@H]5[C@]4(C)[C@H]3CC[C@@]21C | inactive |
| NC(N)=Nc1nc(CSCC/C(N)=N/S(N)(=O)=O)cs1 | inactive |
| CCCCCN(C)CCC(O)(P(=O)(O)O)P(=O)(O)O | inactive |
| NCCS | inactive |
| COc1ccccc1N1CCN(CCCNc2cc(=O)n(C)c(=O)n2C)CC1 | inactive |
| O=C(NCCN1CCOCC1)c1ccc(Cl)cc1 | inactive |

| Structure (SMILES) | outcome |
| --- | --- |
| C[C@@H](O)[C@H]1C(=O)N2C(C(=O)O)=C(S[C@@H]3CN[C@H](C(=O)N(C)C)C3)[C@H](C)[C@H]12 | inactive |
| CC(=O)CCCCn1c(=O)c2c(ncn2C)n(C)c1=O | inactive |
| O=C(O)c1cc(-c2ccccc2)nc2ccccc12 | inactive |
| O=C(O)Cc1cccc2ccccc12 | inactive |
| CCN(CC)C(=O)c1ccc(O)c(OC)c1 | inactive |
| CCCCC1C(=O)N(c2ccccc2)N(c2ccccc2)C1=O | inactive |
| O=C1Nc2ccc(Cl)cc2C(C#CC2CC2)(C(F)(F)F)O1 (configuration not stated) | inactive |
| CCCNC(=O)NS(=O)(=O)c1ccc(Cl)cc1 | inactive |
| CCN1CCC[C@H]1CNC(=O)c1cc(S(N)(=O)=O)ccc1OC | inactive |
| C[N+](C)(C)CCCCCC[N+](C)(C)C | inactive |
| O=c1[nH]cnc2c1ncn2[C@H]1CC[C@@H](CO)O1 | inactive |
| CCN(CC)CCNC(=O)c1ccc(N)cc1 | inactive |
| O=C(O)c1c(Cl)c(Cl)c(Cl)c(Cl)c1-c1c2cc(I)c(=O)c(I)c-2oc2c(I)c(O)c(I)cc12 | inactive |
| CCOC(=O)O[C@]1(C(=O)OCCl)CC[C@@H]2[C@H]3CCC4=CC(=O)C=C[C@]4(C)[C@@H]3[C@@H](O)C[C@@]21C | inactive |
| Clc1ccc(Cn2c(CN3CCCC3)nc3ccccc32)cc1 | inactive |
| CCN(CC)CCOC(=O)c1ccc(N)cc1 | inactive |

system: N140; test: as above; conditions: P. falciparum in erythrocytes, SYBR Green DNA, 72 h; series mostly up to 28.7 µM
In short: as §1

| Structure (SMILES) | Potency |
| --- | --- |
| CC1(C)O[C@H]2C[C@@H]3[C@H]4CCC5=CC(=O)C=C[C@]5(C)[C@@]4(F)[C@@H](O)C[C@]3(C)[C@]2(C(=O)CO)O1 | inactive |
| COc1ccc(Cc2nccc3cc(OC)c(OC)cc23)cc1OC | inactive |
| CC(=O)c1ccc(S(=O)(=O)NC(=O)NC2CCCCC2)cc1 | inactive |
| CC1=C(/C=C/C(C)=C/C=C/C(C)=C/C(=O)Nc2ccc(O)cc2)C(C)(C)CCC1 | 10 µM (active) |
| CC(=O)N[C@@H](CS)C(=O)O | inactive |
| Cc1cnc(C(=O)O)c[n+]1[O-] | inactive |
| O=C1NC(=O)C(c2ccccc2)(c2ccccc2)N1 | inactive |
| CN(C)CCC(c1ccccc1)c1ccccn1 (configuration not stated) | inactive |
| O=C1NCC2(CCN(CCc3ccccc3)CC2)O1 | inactive |
| CC(=O)O[C@]1(C(C)=O)CC[C@H]2[C@@H]3C=C(Cl)C4=CC(=O)[C@@H]5C[C@@H]5[C@]4(C)[C@H]3CC[C@@]21C | inactive |
| NC(N)=Nc1nc(CSCC/C(N)=N/S(N)(=O)=O)cs1 | inactive |
| CCCCCN(C)CCC(O)(P(=O)(O)O)P(=O)(O)O | inactive |
| NCCS | inactive |
| COc1ccccc1N1CCN(CCCNc2cc(=O)n(C)c(=O)n2C)CC1 | inactive |
| O=C(NCCN1CCOCC1)c1ccc(Cl)cc1 | inactive |
| C[C@@H](O)[C@H]1C(=O)N2C(C(=O)O)=C(S[C@@H]3CN[C@H](C(=O)N(C)C)C3)[C@H](C)[C@H]12 | inactive |
| CC(=O)CCCCn1c(=O)c2c(ncn2C)n(C)c1=O | inactive |
| O=C(O)c1cc(-c2ccccc2)nc2ccccc12 | inactive |
| O=C(O)Cc1cccc2ccccc12 | inactive |
| CCN(CC)C(=O)c1ccc(O)c(OC)c1 | inactive |
| O=C1Nc2ccc(Cl)cc2C(C#CC2CC2)(C(F)(F)F)O1 (configuration not stated) | inactive |
| CCCNC(=O)NS(=O)(=O)c1ccc(Cl)cc1 | inactive |
| CCN1CCC[C@H]1CNC(=O)c1cc(S(N)(=O)=O)ccc1OC | inactive |
| C[N+](C)(C)CCCCCC[N+](C)(C)C | inactive |
| O=c1[nH]cnc2c1ncn2[C@H]1CC[C@@H](CO)O1 | inactive |
| CCN(CC)CCNC(=O)c1ccc(N)cc1 | inactive |
| O=C(O)c1c(Cl)c(Cl)c(Cl)c(Cl)c1-c1c2cc(I)c(=O)c(I)c-2oc2c(I)c(O)c(I)cc12 | inactive |
| CCOC(=O)O[C@]1(C(=O)OCCl)CC[C@@H]2[C@H]3CCC4=CC(=O)C=C[C@]4(C)[C@@H]3[C@@H](O)C[C@@]21C | inactive |
| Clc1ccc(Cn2c(CN3CCCC3)nc3ccccc32)cc1 | inactive |
| CCN(CC)CCOC(=O)c1ccc(N)cc1 | inactive |

Source: PubChem BioAssay (NCATS)
